# Experimental data as given in PubChem BioAssay (EPA / NIEHS).
# Calls of active or inactive are those of the source. The calls were made as follows: active = hit-call score of the fitted dose curve at least 0.9, where 1 is the maximum; inactive = score below 0.9.
# Experiments:
# [1] = molecular target: Bile acid receptor (Homo sapiens) (UniProt Q96RI1); assay: ATG_IR1_CIS: Attagene CIS-FACTORIAL HepG2 Assay for human Nuclear Receptor Subfamily 1 Group H Member 4 (NR1H4), IR1 submotif (AID 2282946); details: IR1 reporter transcription, actives raise or lower the signal
# How it was run: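 HepG2 cells transiently transfected with multiple cis-promoter-driven reporter units to measure endogenous transcription factor activity; 24 h exposure. Reporter mRNA read by RT-PCR, FAM labelling, HpaI digestion and capillary electrophoresis. Bidirectional fit versus DMSO.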
# [2] = ATG_GRE_CIS: Attagene CIS-FACTORIAL HepG2 Assay for human Glucocorticoid Response Elements (GRE) (AID 2282947); details: HepG2 GRE cis-reporter, Attagene multiplex mRNA; actives raise or lower the signal
# How it was run: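 Endogenous transcription factor activity is read through cis-element reporter constructs transiently transfected into HepG2 cells. After 24 h treatment, labelled RT-PCR products are resolved by capillary electrophoresis; DMSO sets baseline for bidirectional curve fitting.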
# [3] = ATG_ISRE_CIS: Attagene CIS-FACTORIAL HepG2 Assay for human Interferon Regulatory Factor 1 (IRF1) binding to an Interferon-Stimulated Response Element (ISRE) (AID 2282948); details: HepG2 ISRE cis-reporter (Attagene), mRNA transcription readout; actives raise or lower the signal
# How it was run: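 Quantitation relies on labelled RT-PCR fragments separated by capillary electrophoresis. Human HepG2 cells bearing cis-promoter reporter constructs were treated 24 h; DMSO served as baseline for bidirectional fitting.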
# [4] = ATG_M_32_CIS: Attagene CIS-FACTORIAL HepG2 Assay for M32 Transcription Factor (Internal Marker) (AID 2282949); details: HepG2 Attagene cis-factorial M32 reporter, mRNA; actives raise or lower the signal;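 also: background control marker of the multiplexed CIS panel rather than a real target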
# How it was run: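 Internal background marker read-out: RT-PCR/capillary electrophoresis fluorescence of reporter transcripts from transiently transfected HepG2 cells after 24 h chemical exposure. Activity fitted bidirectionally relative to DMSO negative control.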
# [5] = ATG_M_06_CIS: Attagene CIS-FACTORIAL HepG2 Assay for M06 Transcription Factor (Internal Marker) (AID 2282950); details: HepG2 Attagene CIS-FACTORIAL M06 internal marker reporter; actives raise or lower the signal
# How it was run: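 HepG2 cells transiently transfected with cis-regulated multiple reporter transcription units were exposed to chemical for 24 h; reporter mRNA was quantified by RT-PCR, 6-FAM primer labelling, HpaI digestion and capillary electrophoresis, fitted bidirectionally against DMSO.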
# [6] = molecular target: Hypoxia-inducible factor 1-alpha (Homo sapiens) (UniProt Q16665); assay: ATG_HIF1a_CIS: Attagene CIS-FACTORIAL HepG2 Assay for human Hypoxia Inducible Factor 1 (HIF1A) (AID 2282951); details: HepG2 Attagene cis-factorial HIF1a reporter transcription; actives raise or lower the signal
# How it was run: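 Activity is fitted in both directions relative to DMSO. Reporter transcripts are read by RT-PCR, fluorescent primer extension and capillary electrophoresis after 24 h chemical treatment. The cells are HepG2 carrying transiently transfected cis-element-driven reporter units responding to endogenous factors.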
# [7] = molecular target: Hepatocyte nuclear factor 6 (Homo sapiens) (UniProt Q9UBC0); assay: ATG_HNF6_CIS: Attagene CIS-FACTORIAL HepG2 Assay for human Hepatocyte Nuclear Factor 6 (HNF6) (AID 2282952); details: HepG2 Attagene cis-factorial HNF6 reporter transcription; actives raise or lower the signal
# How it was run: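 Multiplexed mRNA reporter assay in transfected HepG2; 24 h dosing; RT-PCR plus capillary electrophoresis fluorescence; DMSO-referenced bidirectional curve fitting.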
# [8] = molecular target: Heat shock factor protein 1 (Homo sapiens) (UniProt Q00613); assay: ATG_HSE_CIS: Attagene CIS-FACTORIAL HepG2 Assay for human Heat Shock Transcription Factor 1 (HSE) (AID 2282953); details: HepG2 HSE cis-reporter, Attagene RNA transcription; actives raise or lower the signal
# How it was run: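 HepG2 cells transiently transfected with multiple reporter transcription units under cis-regulatory promoter control, measuring endogenous transcription factor activity. After 24 h chemical exposure, reporter mRNA quantified by RT-PCR, fluorescent labelling, HpaI digestion and capillary electrophoresis; bidirectional fit versus DMSO.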
# [9] = ATG_MRE_CIS: Attagene CIS-FACTORIAL HepG2 Assay for human Metal Responsive Element (MRE) (AID 2282954); details: HepG2 MRE cis-reporter transcription, Attagene multiplex; actives raise or lower the signal
# How it was run: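 Fluorescent reporter fragments separated by capillary electrophoresis give mRNA induction for the MRE unit after 24 h treatment of transfected HepG2 cells. Endogenous transcription-factor activity is read; DMSO serves as negative control and baseline.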
# [10] = ATG_PBREM_CIS: Attagene CIS-FACTORIAL HepG2 Assay for human Phenobarbital-responsive Enhancer Module (PBREM) (AID 2282955); details: HepG2 PBREM cis-reporter, Attagene multiplexed transcription; actives raise or lower the signal
# How it was run: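 Endogenous transcription factor activity was read from reporter transcripts in transiently transfected human HepG2 liver cells after 24 h dosing. RT-PCR products were fluorescently labelled, HpaI-cut and sized by capillary electrophoresis; activity fitted bidirectionally against DMSO baseline.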
# [11] = molecular target: Paired box protein Pax-6 (Homo sapiens) (UniProt P26367); assay: ATG_Pax6_CIS: Attagene CIS-FACTORIAL HepG2 Assay for human Paired Box 6 (PAX6) (AID 2282956); details: HepG2 CIS-FACTORIAL PAX6 reporter transcription, RNA readout; actives raise or lower the signal
# How it was run: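 After twenty-four hours of chemical exposure, transfected HepG2 cells are harvested for RNA. Cis-promoter reporter transcripts are amplified, fluorescently labelled and sized by capillary electrophoresis, with gain and loss of signal scored against DMSO.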
# [12] = ATG_PXRE_CIS: Attagene CIS-FACTORIAL HepG2 Assay for human Pregnane X Receptor Element (PXRE) (AID 2282957); details: HepG2 Attagene CIS-FACTORIAL PXRE reporter, mRNA; actives raise or lower the signal
# How it was run: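 Cells: HepG2, transiently transfected reporter units under cis promoter control. Exposure: 24 h. Detection: reporter mRNA via RT-PCR/CE fluorescence; bidirectional fitting, DMSO-referenced.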
# [13] = ATG_PPRE_CIS: Attagene CIS-FACTORIAL HepG2 Assay for human Peroxisome Proliferator-activated Response Element (PPRE) (AID 2282958); details: HepG2 PPRE cis-element reporter, Attagene transcription factor profiling; actives raise or lower the signal
# How it was run: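 Endogenous PPRE-driven transcription is measured in HepG2 cells carrying transfected multi-reporter constructs. Reporter transcripts are quantified by RT-PCR, HpaI digestion and capillary electrophoresis 24 h after dosing. DMSO baseline, bidirectional fit.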
# [14] = ATG_Sox_CIS: Attagene CIS-FACTORIAL HepG2 Assay for human SRY-box transcription factor (SOX) (AID 2282960); details: HepG2 Attagene cis-factorial SOX reporter, mRNA; actives raise or lower the signal
# How it was run: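 Reporter transcripts, measured by RT-PCR and capillary electrophoresis of labelled fragments, report endogenous SOX transcription factor activity. Transiently transfected human HepG2 cells receive chemical for 24 h; changes in either direction are fitted relative to DMSO.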
# [15] = molecular target: Transcription factor Sp1 (Homo sapiens) (UniProt P08047); assay: ATG_Sp1_CIS: Attagene CIS-FACTORIAL HepG2 Assay for human Specificity Protein 1 (Sp1) (AID 2282961); details: HepG2 Sp1 cis-reporter transcription, actives raise or lower the signal
# How it was run: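 Read-out is reporter transcript level, measured by RT-PCR and fluorescent capillary electrophoresis after 24 h chemical treatment. System: transiently transfected HepG2 cells reporting endogenous transcription factor activity; gain or loss fitted against DMSO baseline.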
# [16] = molecular target: Signal transducer and activator of transcription 3 (Homo sapiens) (UniProt P40763); assay: ATG_STAT3_CIS: Attagene CIS-FACTORIAL HepG2 Assay for human Signal Transducer and Activator of Transcription 3 (STAT3) (AID 2282963); details: HepG2, Attagene cis-factorial STAT3 reporter transcription; actives raise or lower the signal
# How it was run: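 Values derive from bidirectional fits relative to DMSO of reporter mRNA levels, measured by RT-PCR with capillary electrophoresis, in HepG2 cells carrying transiently transfected cis-regulated reporter units and exposed 24 h.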
# [17] = ATG_TA_CIS: Attagene CIS-FACTORIAL HepG2 Assay for human TA Basal Promoter (AID 2282964); details: HepG2 Attagene CIS-factorial TA basal promoter reporter; actives raise or lower the signal
# How it was run: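 HepG2 cells transiently transfected with multiplexed cis-promoter reporter units, dosed 24 h. Reporter mRNA measured by RT-PCR, 6-FAM labelling, HpaI digestion and capillary electrophoresis; bidirectional fit versus DMSO baseline, serving as background control.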
# [18] = ATG_TCF_b_cat_CIS: Attagene CIS-FACTORIAL HepG2 Assay for human T-Cell-Factor with beta-catenin (TCF/b-cat) (AID 2282965); details: HepG2 TCF/beta-catenin cis-reporter transcription, actives raise or lower the signal
# How it was run: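 HepG2 cells transiently transfected with cis-promoter-driven multiplexed reporter units; reporter mRNA measured 24 h after dosing by RT-PCR, FAM labelling, HpaI digestion and capillary electrophoresis. Bidirectional fitting relative to DMSO baseline.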
# [19] = ATG_RORE_CIS: Attagene CIS-FACTORIAL HepG2 Assay for human RAR-related Orphan Receptor Element (RORE) (AID 2282959); details: HepG2 Attagene cis-factorial RORE reporter, mRNA; actives raise or lower the signal
# How it was run: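 RORE reporter transcripts reflecting endogenous factor activity were read after 24 h compound exposure of transfected HepG2 cells, using reverse transcription, PCR, fluorescent labelling and capillary electrophoresis sizing. Gain or loss fitted against DMSO.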
# [20] = ATG_SREBP_CIS: Attagene CIS-FACTORIAL HepG2 Assay for human Sterol Regulatory Element Binding (SREBP) (AID 2282962); details: HepG2 Attagene cis-factorial SREBP reporter, mRNA; actives raise or lower the signal
# How it was run: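 Twenty-four hours after chemical dosing of transfected HepG2 cultures, reporter RNA was converted to cDNA, amplified, end-labelled with 6-FAM and resolved by capillary electrophoresis. Responses were fitted relative to DMSO.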
# Transcription factor Sp1 (Homo sapiens), sequence (P08047 whole entry, looked up): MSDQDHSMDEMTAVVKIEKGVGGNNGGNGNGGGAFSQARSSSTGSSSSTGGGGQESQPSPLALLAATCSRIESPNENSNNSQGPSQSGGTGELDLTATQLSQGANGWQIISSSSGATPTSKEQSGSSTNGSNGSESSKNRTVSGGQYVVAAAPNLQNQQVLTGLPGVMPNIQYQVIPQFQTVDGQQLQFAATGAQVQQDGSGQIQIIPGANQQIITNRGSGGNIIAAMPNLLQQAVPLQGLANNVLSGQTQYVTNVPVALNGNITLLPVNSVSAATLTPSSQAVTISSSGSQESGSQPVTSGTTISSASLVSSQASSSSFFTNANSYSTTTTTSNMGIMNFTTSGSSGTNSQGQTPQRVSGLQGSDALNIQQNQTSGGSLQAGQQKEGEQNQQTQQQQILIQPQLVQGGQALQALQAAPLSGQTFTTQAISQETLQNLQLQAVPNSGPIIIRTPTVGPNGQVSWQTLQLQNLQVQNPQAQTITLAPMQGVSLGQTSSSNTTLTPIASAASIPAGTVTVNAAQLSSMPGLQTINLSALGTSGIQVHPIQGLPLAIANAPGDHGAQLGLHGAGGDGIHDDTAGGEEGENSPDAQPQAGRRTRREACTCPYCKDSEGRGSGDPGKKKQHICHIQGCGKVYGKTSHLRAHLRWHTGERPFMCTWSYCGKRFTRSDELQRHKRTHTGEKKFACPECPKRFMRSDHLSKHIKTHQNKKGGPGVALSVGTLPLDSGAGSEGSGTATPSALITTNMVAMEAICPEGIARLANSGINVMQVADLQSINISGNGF
# Signal transducer and activator of transcription 3 (Homo sapiens), sequence (P40763 whole entry, looked up): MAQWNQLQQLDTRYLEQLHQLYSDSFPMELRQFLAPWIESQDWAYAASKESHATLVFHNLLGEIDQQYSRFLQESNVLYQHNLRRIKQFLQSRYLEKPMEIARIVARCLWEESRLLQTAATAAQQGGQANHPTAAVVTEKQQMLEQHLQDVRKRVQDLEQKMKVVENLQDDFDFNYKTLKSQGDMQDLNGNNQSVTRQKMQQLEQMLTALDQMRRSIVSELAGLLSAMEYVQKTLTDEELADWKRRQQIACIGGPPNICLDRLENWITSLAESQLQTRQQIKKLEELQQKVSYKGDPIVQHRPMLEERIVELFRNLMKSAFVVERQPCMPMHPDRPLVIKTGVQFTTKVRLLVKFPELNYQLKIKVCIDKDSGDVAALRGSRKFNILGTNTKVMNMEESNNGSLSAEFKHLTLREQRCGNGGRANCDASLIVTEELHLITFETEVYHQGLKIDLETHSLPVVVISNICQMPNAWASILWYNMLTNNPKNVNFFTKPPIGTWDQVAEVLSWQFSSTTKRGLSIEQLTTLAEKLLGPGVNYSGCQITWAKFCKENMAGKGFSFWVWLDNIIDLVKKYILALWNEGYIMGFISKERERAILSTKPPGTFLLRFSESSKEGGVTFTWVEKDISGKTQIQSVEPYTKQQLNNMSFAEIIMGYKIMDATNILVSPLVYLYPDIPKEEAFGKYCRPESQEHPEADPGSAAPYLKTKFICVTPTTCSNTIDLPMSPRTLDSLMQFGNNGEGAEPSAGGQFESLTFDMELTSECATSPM
# Heat shock factor protein 1 (Homo sapiens), sequence (Q00613 whole entry, looked up): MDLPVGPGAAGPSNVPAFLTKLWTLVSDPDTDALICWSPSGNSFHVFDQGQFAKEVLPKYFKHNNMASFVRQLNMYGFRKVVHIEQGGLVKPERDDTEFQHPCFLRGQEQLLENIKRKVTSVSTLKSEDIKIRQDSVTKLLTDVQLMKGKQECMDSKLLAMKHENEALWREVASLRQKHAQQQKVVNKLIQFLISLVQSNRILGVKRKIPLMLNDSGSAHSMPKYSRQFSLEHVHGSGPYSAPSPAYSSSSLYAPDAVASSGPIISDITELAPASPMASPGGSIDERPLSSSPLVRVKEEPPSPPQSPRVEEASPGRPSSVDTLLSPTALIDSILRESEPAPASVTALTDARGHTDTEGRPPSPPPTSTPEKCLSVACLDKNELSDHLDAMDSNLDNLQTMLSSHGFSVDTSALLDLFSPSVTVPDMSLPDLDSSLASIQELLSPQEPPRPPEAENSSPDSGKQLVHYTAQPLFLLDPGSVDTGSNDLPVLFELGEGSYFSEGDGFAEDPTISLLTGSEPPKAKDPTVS
# Paired box protein Pax-6 (Homo sapiens), sequence (P26367 whole entry, looked up): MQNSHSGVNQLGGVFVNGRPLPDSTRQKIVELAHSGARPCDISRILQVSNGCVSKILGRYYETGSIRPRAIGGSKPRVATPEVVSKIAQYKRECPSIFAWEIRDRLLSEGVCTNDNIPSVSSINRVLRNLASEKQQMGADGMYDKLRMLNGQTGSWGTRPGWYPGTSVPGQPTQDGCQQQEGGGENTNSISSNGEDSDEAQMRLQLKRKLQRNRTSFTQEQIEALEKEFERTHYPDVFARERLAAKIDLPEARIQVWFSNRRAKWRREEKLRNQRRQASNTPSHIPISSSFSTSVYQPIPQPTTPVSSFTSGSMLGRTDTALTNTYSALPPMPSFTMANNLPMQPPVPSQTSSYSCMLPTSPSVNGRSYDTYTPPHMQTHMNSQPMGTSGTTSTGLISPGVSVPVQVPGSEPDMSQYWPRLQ
# Hypoxia-inducible factor 1-alpha (Homo sapiens), sequence (Q16665 whole entry, looked up): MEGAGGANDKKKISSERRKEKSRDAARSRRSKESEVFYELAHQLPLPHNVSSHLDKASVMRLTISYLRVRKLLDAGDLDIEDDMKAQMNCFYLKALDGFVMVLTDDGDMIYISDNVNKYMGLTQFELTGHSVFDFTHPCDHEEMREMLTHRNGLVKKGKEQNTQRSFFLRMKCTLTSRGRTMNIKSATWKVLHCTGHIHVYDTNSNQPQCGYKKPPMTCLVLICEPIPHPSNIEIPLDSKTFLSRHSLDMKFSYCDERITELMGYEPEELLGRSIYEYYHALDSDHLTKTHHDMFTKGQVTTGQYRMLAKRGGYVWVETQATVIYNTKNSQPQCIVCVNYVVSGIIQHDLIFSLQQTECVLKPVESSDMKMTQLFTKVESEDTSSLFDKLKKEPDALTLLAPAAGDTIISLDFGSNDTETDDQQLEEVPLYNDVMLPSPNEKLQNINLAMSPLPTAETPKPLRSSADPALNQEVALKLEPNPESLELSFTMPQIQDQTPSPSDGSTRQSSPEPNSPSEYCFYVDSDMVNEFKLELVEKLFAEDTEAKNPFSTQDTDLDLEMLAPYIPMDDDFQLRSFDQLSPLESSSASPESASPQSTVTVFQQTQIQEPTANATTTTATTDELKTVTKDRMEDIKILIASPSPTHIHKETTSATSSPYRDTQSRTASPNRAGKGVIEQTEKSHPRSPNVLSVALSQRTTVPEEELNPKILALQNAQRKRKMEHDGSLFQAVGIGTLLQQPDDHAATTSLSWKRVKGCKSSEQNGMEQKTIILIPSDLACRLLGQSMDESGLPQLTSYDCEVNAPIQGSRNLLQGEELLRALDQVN
# Hepatocyte nuclear factor 6 (Homo sapiens), sequence (Q9UBC0 whole entry, looked up): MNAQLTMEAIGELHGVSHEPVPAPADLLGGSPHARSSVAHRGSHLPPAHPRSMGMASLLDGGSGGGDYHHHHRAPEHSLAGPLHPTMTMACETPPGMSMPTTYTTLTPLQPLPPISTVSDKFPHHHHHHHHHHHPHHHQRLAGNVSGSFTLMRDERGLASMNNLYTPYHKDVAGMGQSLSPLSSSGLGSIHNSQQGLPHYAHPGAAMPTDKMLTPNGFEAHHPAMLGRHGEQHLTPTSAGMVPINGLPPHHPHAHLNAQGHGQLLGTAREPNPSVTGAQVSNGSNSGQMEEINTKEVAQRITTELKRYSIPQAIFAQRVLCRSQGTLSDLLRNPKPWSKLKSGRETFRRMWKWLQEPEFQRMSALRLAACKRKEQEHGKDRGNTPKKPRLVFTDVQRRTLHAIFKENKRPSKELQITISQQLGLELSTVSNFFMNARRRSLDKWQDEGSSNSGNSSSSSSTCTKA
# Bile acid receptor (Homo sapiens), sequence (Q96RI1 whole entry, looked up): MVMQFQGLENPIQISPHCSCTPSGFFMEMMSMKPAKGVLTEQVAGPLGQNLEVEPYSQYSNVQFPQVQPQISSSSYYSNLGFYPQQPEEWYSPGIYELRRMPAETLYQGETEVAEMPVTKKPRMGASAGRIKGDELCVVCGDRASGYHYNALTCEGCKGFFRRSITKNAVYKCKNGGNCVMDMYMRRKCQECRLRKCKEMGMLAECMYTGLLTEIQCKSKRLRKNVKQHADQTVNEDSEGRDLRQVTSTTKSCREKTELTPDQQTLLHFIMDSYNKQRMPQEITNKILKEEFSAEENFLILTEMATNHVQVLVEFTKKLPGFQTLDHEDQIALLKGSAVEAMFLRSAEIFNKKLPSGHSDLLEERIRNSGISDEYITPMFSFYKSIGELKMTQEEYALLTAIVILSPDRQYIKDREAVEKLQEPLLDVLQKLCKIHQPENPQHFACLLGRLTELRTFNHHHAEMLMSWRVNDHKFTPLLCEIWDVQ
structure (smiles),measurement,setting,value
COc1ccc(C(=CC(=O)N2CCOCC2)c2ccc(Cl)cc2)cc1OC,outcome,[1],inactive
same,outcome,[2],inactive
same,outcome,[3],inactive
same,outcome,[4],inactive
same,outcome,[5],inactive
same,AC50,[6],25.5 µM (active)
same,outcome,[7],inactive
same,outcome,[8],inactive
same,AC50,[9],30.7 µM (active)
same,AC50,[10],24.9 µM (active)
same,outcome,[11],inactive
same,AC50,[12],5.15 µM (active)
same,AC50,[13],21.8 µM (active)
same,outcome,[14],inactive
same,outcome,[15],inactive
same,outcome,[16],inactive
same,outcome,[17],inactive
same,outcome,[18],inactive
CCCOc1nn(C(=O)NS(=O)(=O)c2ccccc2C(=O)OC)c(=O)n1C,outcome,[2],inactive
same,outcome,[3],inactive
same,outcome,[4],inactive
same,outcome,[5],inactive
same,outcome,[6],inactive
same,outcome,[7],inactive
same,outcome,[8],inactive
same,outcome,[9],inactive
same,outcome,[10],inactive
same,outcome,[11],inactive
same,AC50,[12],50 µM (active)
same,outcome,[13],inactive
same,outcome,[19],inactive
same,outcome,[14],inactive
same,outcome,[15],inactive
same,outcome,[20],inactive
same,outcome,[16],inactive
same,outcome,[17],inactive
same,outcome,[18],inactive
CC(Oc1cccc(Cl)c1)C(=O)O (centres undefined),outcome,[1],inactive
same,outcome,[2],inactive
same,outcome,[3],inactive
same,outcome,[4],inactive
same,outcome,[5],inactive
same,outcome,[6],inactive
same,outcome,[7],inactive
same,outcome,[8],inactive
same,outcome,[9],inactive
same,outcome,[10],inactive
same,outcome,[11],inactive
same,outcome,[12],inactive
same,outcome,[13],inactive
same,outcome,[15],inactive
same,outcome,[16],inactive
same,outcome,[17],inactive
same,outcome,[18],inactive
